Test results: PubChem BioAssay (NCI)
Where “and” joins values, the source holds several entries; their conditions need not be identical. Identical values can stand only once. The panel holds about 83,000 compounds, 20% with a hit somewhere; the sample as a whole holds those more often.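 Cells were grown in 96-well plates and exposed to the test compound at a single concentration for 48 hours; results are reported as percent growth, with values below 10 considered active.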 Values without a mark were called inactive. Calls of active or inactive are those of the source.

These molecules were tested on MDA-MB-468 breast (assay: NCI-60 one-dose screen, 48 h (100 = growth as untreated, 0 = no growth, -100 = all killed)). Settings: 10 µM unless noted.

Row | SMILES | growth
1 | CCCCCN1C=C/C(=C\C(=O)N(C)c2ccccc2Br)c2ccccc21 | 71.2%
2 | O=[N+]([O-])c1ccc(N/N=C\c2cc(Br)ccc2O)nc1 | -19.7% (active) and -13.5% (active)
3 | O=C1C=CC(=O)N1Cc1ccco1 | 65.4%
4 | O=C1Nc2ccc(Cl)cc2/C1=C/c1cccs1 | -4.25% (active)
5 | COc1ccc(Nc2nn3c(SCC(=O)c4ccc(C)cc4)nnc3s2)cc1 | 87.1%
6 | CN(C)S(=O)(=O)c1ccc(-c2nc(C(Cl)Cl)nc3cc(-c4ccccc4)nn23)cc1 | 60.7%
7 | C=C1C(=O)O[C@H]2[C@H]1CC/C(COC(=O)/C=C\C(=O)NCc1ccc(Cn3c(=O)sn(-c4ccc(OC)cc4)c3=O)cc1)=C\CC[C@@]1(C)O[C@@H]21 | -81.7% (active)
8 | Cn1c(=O)c2nc3c(=O)n(C)c(=O)n(C)c3nc2n(C)c1=O | 92.1%
9 | N#Cc1nc(-c2ccccc2)oc1S(=O)(=O)N1CCCCC1 | 21.8%
10 | COC(=O)CCOc1ccccc1 | 80%
11 | COc1ccc(C2CC(=O)c3c(O)c(OC)c(OC)c(OC)c3O2)c(O)c1 (centres undefined) | -3.61% (active)
12 | C=C(C)[C@@H]1C[C@@H]2Cc3cc(Cl)ccc3N1O2 | 96%
13 | COc1cccc(/C=N/C(=S)NC2(C)C3CCC(C3)C2(C)C)c1O (centres undefined) | 57%
14 | CCCCCCCCCCCC(=O)NC(C)(C)C(=O)N1CCCC1C(=O)NC(C)(C)C(=O)NC(C)(C)C(=O)N1CCCC1C(=O)NC(C)(C)C(=O)NC(C)(C)C(=O)N1CCCC1C(=O)NC(C)C(=O)NCCC(=O)NC(C)C(=O)NC(C)(C)C(=O)NC(C)(C)C(=O)NC(C)(C)C(=O)NCCC(=O)NC(C)(C)C(=O)NC(C)(C)C(=O)NC(C)(C)C(=O)NC(C)C(=O)NCCC(=O)O (centres undefined) | -88.5% (active)
